This passage reports growth results from PubChem BioAssay (NCI).

Compounds without any hit were thinned out: in the full panel of roughly 83,000, 20% have a hit.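 In brief: 96-well plates, 48 h treatment, single concentration, percent growth endpoint.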 The source made the active and inactive calls. The calls were made as follows: active = growth percent below 10; inactive = the rest.

This assay has as its system MDA-MB-468 breast. Description: NCI-60 one-dose screen, 48 h (100 = growth as untreated, 0 = no growth, -100 = all killed). Conditions: 10 µM unless noted.
With `O=C1c2cccc3cc([N+](=O)[O-])cc(c23)C(=O)N1CCN1CCCC1`, the growth is -53.4% (active).
Consider `C=C(C)[C@H]1CC/C(C)=C/CC[C@]2(C)O[C@H]2CC/C(COC(=O)[C@@H](OC(C)=O)[C@H](NC(=O)c2ccccc2)c2ccccc2)=C\[C@@H]1O`, for which the growth is 84.4% (inactive).
Take `N#CC1CCc2c(c(-c3cn[nH]c3C(F)(F)F)nc3c(F)cc4[nH]ncc4c23)C1` (stereo not given): the growth is -6.53% (active).
As for `O=C(CCC(=O)N/N=C/c1ccccc1O)N/N=C/c1ccccc1O`, the figure is 62.8% (inactive); as for `C=CCn1c(SCC(=O)Nc2ccc(C(=O)/C=C/c3ccc(OC)cc3)cc2)nnc1-c1ccccc1`, 93.9% (inactive).
Consider `Cc1ccc(NC(=O)Cn2c(Br)nc3c2c(=O)n(C)c(=O)n3C)cc1`, for which the growth is 10.4% (inactive).
Turning to `C[n+]1c2ccccc2c(Nc2ccc(NS(=O)(=O)CCCCN=C(N)N)cc2)c2ccc(N)cc21`, the growth was 39% (inactive).
As for `Cc1ccc(C)c2c1CCC2=O`, the figure is 63.4% (inactive); as for `CC(C)[C@@]12C[C@@H](OC(=O)C3CO3)[C@@](C)(O1)[C@@H]1CC[C@@H](C)[C@H]1[C@@H]2OC(=O)/C=C/c1ccccc1` (stereo not given in full), 95.4% (inactive); as for `CC1=N/C(=C\c2cccc(Br)c2)C(=O)O1`, 107% (inactive).
As for `Cc1cc(Oc2ccccc2)ccc1Nc1ncnc2ccc(-c3cnc(Cl)c(NS(C)(=O)=O)c3)cc12`, the figure is -18.9% (active).
As to `CCCCN(C=S)CCCC`, the growth was 101% (inactive).
Turning to `Cc1ccc2c(n1)C(=O)C(Br)=C(C1CCCC1)C2=O`, the growth is 95.2% (inactive).
Turning to `CCNCc1ccccc1`, the growth was 98.6% (inactive).
As to `COc1ccc(/C(=N\NC(N)=S)c2ccc(Cl)cc2)cc1OC`, the growth was 15.9% (inactive).
As for `c1ccc(-c2nc(N3CCNCC3)c3oc(-c4ccccc4)nc3n2)cc1`, the figure is -74% (active); as for `CCO/C=N/C1=C(C#N)C(c2ccc(F)cc2)c2sc3c(CC)cccc3c2O1` (stereo not given), 7.27% (active).
For the molecule `COc1ccc(/C=C\c2cc(OC)c(OC)c(OC)c2)cc1OC(=O)c1cccc(Cn2cc(CCOC(=O)[C@H](N)Cc3cn(C)c4ccccc34)nn2)c1`, the growth was 13.9% (inactive).
As for `CC(=O)OC[C@]12CCC(C)(C)C=C1[C@H]1CC[C@@H]3[C@@]4(C)CCCNC(C)(C)[C@@H]4CC[C@@]3(C)[C@]1(C)CC2`, the figure is -6.16% (active).
As to `CCOc1cc(/C=N\NC(=O)C[N+](C)(C)C)ccc1O`, the growth was 123% (inactive).
As for `S=C=Nc1ccc(N2CCOCC2)cc1`, the figure is 87% (inactive).
Under `COc1cc(CNC(=O)c2ccsc2Nc2ccnc(C(F)(F)F)c2)ccc1O` stands 95.6% (inactive); under `N#CC1=C(N)Oc2nc[nH]c(=O)c2C1c1cccs1` (stereo not given), 99.3% (inactive); under `CSc1nc2ncncc2[nH]1`, 103% (inactive).
As for `Cc1cc(=O)oc2cc(OCc3nn4c(Nc5nc6ccccc6s5)c(-c5ccccc5)nc4s3)ccc12`, the figure is 89.9% (inactive); as for `CNC(=O)c1cc(Oc2ccc3nc(NC(=O)c4ccc5ncccc5c4)sc3c2)ccn1`, 73.7% (inactive); as for `CCCNC(=O)c1cn2ncnc(Nc3cc(C(=O)NC4CC4)ccc3C)c2c1C`, 73% (inactive).
As to `CCCCCCCCNC(=O)c1ccc(Cn2c(CCCC)nc3c(N)nc4ccccc4c32)cc1`, the growth is -72.6% (active).
As for `NC(N)=NC1CCCCC1`, the figure is 88.8% (inactive).
For the molecule `CCCCC1COc2cccc3c(SCC(=O)N(C)c4cccc5ccccc45)cc[n+]1c23` (stereo not given), the growth was 92.2% (inactive).
As for `COc1ccc(Nc2nc(NCc3ccccc3)c3ccccc3n2)cc1`, the figure is 40.2% (inactive).
As for `OCCn1cc(-c2nc(-c3c[nH]c4ncccc34)cs2)c2ccccc21`, the growth is 4.37% (active).
With `CCOc1cccc(/C(N)=N/C(N)=N/c2nc3ccccc3s2)c1`, the growth is 85.6% (inactive).
`O=C(CSc1nnc(-c2ccc3nc(-c4ccccc4)[nH]c3c2)o1)Nc1ccc(C(=O)/C=C/c2ccccc2)cc1`: the growth was 112% (inactive).
In the case of `COc1ccc2nc(-c3ccc(Cl)cc3)cc(-c3nnc(SC/C(=N/O)c4ccccc4)o3)c2c1`, the growth was 9.96% (active).
With `FC(F)(F)c1ccc(/C=N/Nc2nnc3n2N=C(c2ccc(Cl)cc2)CS3)cc1`, the growth was 74.3% (inactive).
As to `COC(=O)C1(NC(=O)CNC(=O)OCc2ccccc2)CCCC1`, the growth was 96.1% (inactive).
`COc1cc(Nc2cc(C)nc(N3CCN(c4ccnc5cc(Cl)ccc45)CC3)n2)cc(OC)c1`: the growth is 11.2% (inactive).
On to `O=Cc1ccc(-c2cn3ccnc3c(-c3ccc4ncn(Cc5ccccc5)c4c3)n2)cc1`, for which the growth was 105% (inactive).
Take `NC(=O)c1cc(Cl)ccc1NC(=O)/C=C/c1ccccc1`: the growth is 30.7% (inactive).
